This is part of a sample that, as a whole, favours compounds with a hit. Of some 79,000 tested, about 15% had one in any assay. A number with no mark means an inactive call. Activity calls are given as the source filed them. No stated cut-off is given here; in the data, active means growth inhibition above about 70%; inactive means the rest.

The values that follow come from PubChem BioAssay (NCI).

A short description of assay [1]: NCI Yeast Anticancer Drug Screen. Data for the rad50 strain (AID 155).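 Further: 0% = growth of vehicle-only cultures of the same strain.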 The settings on record: S. cerevisiae rad50 strain growth inhibition; at 50.0 µM; active compounds read high. The gist of the method: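 Growth of the mutant yeast was measured after compound exposure and referenced to vehicle-treated cultures.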
A short description of assay [2]: NCI Yeast Anticancer Drug Screen. Data for the mec2-1 strain (AID 157). The settings on record: S. cerevisiae mec2-1 strain, at 50.0 µM, active compounds read high. The gist of the method: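 Using mec2-1 yeast: add compound, measure growth, express inhibition versus vehicle-treated cultures.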
Assay [3] is described as follows: NCI Yeast Anticancer Drug Screen. Data for the sgs1 mgt1 strain (AID 161).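 Further: 0% = growth of cultures given vehicle only.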 As to conditions: S. cerevisiae sgs1 mgt1 strain, at 50.0 µM, active compounds read high. In a few lines: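 Yeast cells carrying a defined DNA-repair defect were exposed to test compounds. Growth inhibition was measured relative to vehicle-treated controls.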
Assay [4] is described as follows: NCI Yeast Anticancer Drug Screen. Data for the cln2 rad14 strain (AID 165).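 Further: 0% = growth equal to vehicle treated cultures.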 As to conditions: S. cerevisiae cln2 rad14 strain, at 50.0 µM, active compounds read high. In a few lines: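 Yeast strain cln2 rad14, bearing defects in cell cycle control and DNA repair, serves as the test system; values reflect growth inhibition compared with vehicle.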
A short description of assay [5]: NCI Yeast Anticancer Drug Screen. Data for the bub3 strain (AID 167). As to conditions: S. cerevisiae bub3 mutant strain, at 50.0 µM, active compounds read high. In a few lines: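 Whole-cell yeast assay. The mutant strain was incubated with compounds, and growth inhibition was determined by comparison with vehicle-treated cells.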
Assay [6] can be described thus: NCI Yeast Anticancer Drug Screen. Data for the mlh1 rad18 strain (AID 175). As to conditions: S. cerevisiae mlh1 rad18 strain growth inhibition; at 50.0 µM; active compounds read high. The gist of the method:
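Steps: expose repair-defective yeast to compound; measure growth; express inhibition against vehicle-treated controls.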

For the molecule `CCOC(=O)CON`, the growth inhibition in assay [1] is -7.35%; in assay [2], 1.9%; in assay [3] it was -7.45%; in assay [4], -51%; in assay [5], -12.4%; in assay [6] it was -5.8%.

For `CCCCSCC(O)c1ccccc1` (centres undefined), the growth inhibition in assay [1] is -8.85%; in assay [2], -19.1%; in assay [3], -24.5%; in assay [4], -44.1%; in assay [5], 9%; in assay [6], -2.2%.

In the case of `O=C(O)C(CO)C(CO)C(=O)O` (centres undefined), the growth inhibition in assay [1] is -12.9%; in assay [2], -14.4%; in assay [3] it was -7.05%; in assay [4] it was -14.7%; in assay [5], -22.8%; in assay [6], -2.15%.

Regarding `Cc1c(-c2ccccc2)nnn1-c1ccc(F)c(Cl)c1`, the growth inhibition in assay [1] is -16.4%; in assay [2], -27.1%; in assay [3], -8.75%; in assay [4], -10.4%; in assay [5], 6.95%; in assay [6] it was -12.4%.

As to `O=C1COc2cc(O)cc(O)c21`, the growth inhibition in assay [1] is 9.8%; in assay [2], 3.7%; in assay [3] it was 7.85%; in assay [4] it was 3.9%; in assay [5], 19.5%; in assay [6], 7.75%.

On to `O=[N+]([O-])c1ccc2c(c1)C(=Nc1ccc(Cl)cc1)c1ccccc1-2`, for which the growth inhibition in assay [1] was -0.95%; in assay [2] it was -8.6%; in assay [3], -8%; in assay [4] it was -32%; in assay [5], 24.1%; in assay [6], 5.45%.

As for `CN(C)Cc1cc(CN(C)C)cc(CN(C)C)c1`, the growth inhibition in assay [1] is 0.3%; in assay [2], 15.8%; in assay [3] it was 3.45%; in assay [4] it was -22.9%; in assay [5], -11.2%; in assay [6], -19.8%.

As for `CCN(CC)C(=O)c1c(-c2ccccc2)nc(-c2ccccc2)c(C(=O)N(CC)CC)c1Cl`, the growth inhibition in assay [1] is 42%; in assay [2] it was 14.6%; in assay [3] it was 21.6%; in assay [4], 21.6%; in assay [5], 1.05%; in assay [6], 27.8%.

Take `CC(=O)c1c(C)c(C)c(=O)n(C/C=C(\C)CCC=C(C)C)c1O`: the growth inhibition was 98% (active) in assay [1]; 99% (active) in assay [2]; 98.7% (active) in assay [3]; 97.4% (active) in assay [4]; 98.3% (active) in assay [5]; 98.1% (active) in assay [6].

As to `C(=C\C(Sc1ccccc1)c1ccccc1)/NNC1=NC(c2ccccc2)C(c2ccccc2)=NN1` (centres undefined), the growth inhibition in assay [1] is -22.4%; in assay [2] it was -8.6%; in assay [3] it was -42.8%; in assay [4], -4.35%; in assay [5] it was -19.9%; in assay [6] it was -3.55%.

Take `Nc1nnc(-c2ccccc2)nn1`: the growth inhibition in assay [1] is 4.05%; in assay [2] it was 4%; in assay [3] it was 12.1%; in assay [4], -1.15%; in assay [5], 6.55%; in assay [6] it was 9.25%.

For `CC(=O)OCC(C)(C)COC(C)=O`, the growth inhibition in assay [1] is 2.6%; in assay [2], 1.65%; in assay [3], -11.6%; in assay [4] it was -7.9%; in assay [5], -5.25%; in assay [6] it was -11.2%.

On to `O=C(O)c1ccccc1CC(Cc1ccccc1)C(=O)O` (centres undefined), for which the growth inhibition was -14.7% in assay [1]; -3.4% in assay [2]; -10.9% in assay [3]; -8.5% in assay [4]; -12.4% in assay [5]; 14% in assay [6].

Regarding `CCCCn1c(=O)c2c(ncn2C)n(C)c1=O`, the growth inhibition in assay [1] was 16.8%; in assay [2], 16.6%; in assay [3], 9.75%; in assay [4], -9.25%; in assay [5] it was -2.45%; in assay [6], 6.2%.

As for `O=C1c2ccccc2C(=O)N1N1C(=O)C2C3CCC(O3)C2C1=O` (centres undefined), the growth inhibition in assay [1] was 12.8%; in assay [2] it was 0.4%; in assay [3] it was 12.9%; in assay [4], 15.9%; in assay [5] it was 17.5%; in assay [6] it was 9.3%.

With `CC1(C)CC2(CC(C)(C)N1O)NC(=O)OC2=O`, the growth inhibition in assay [1] was 2.5%; in assay [2], -5.3%; in assay [3], -1.05%; in assay [4] it was -18.6%; in assay [5], -23.1%; in assay [6], 1.3%.

Consider `CSc1nc2c(N)nc(N)nc2nc1C`, for which the growth inhibition in assay [1] is 5.9%; in assay [2], 0.2%; in assay [3] it was 0.75%; in assay [4], -31.6%; in assay [5], -16.7%; in assay [6], 11.5%.

Regarding `O=C(O)c1cc(C(=O)O)cc(N2C(=O)c3ccccc3C2=O)c1`, the growth inhibition was 1.45% in assay [1]; -30.4% in assay [2]; -22.4% in assay [3]; 39.3% in assay [4]; -6.1% in assay [5]; 0.5% in assay [6].

Take `CC(C)(C)OC(=O)NC(CSSCC(NC(=O)OC(C)(C)C)C(=O)O)C(=O)O` (centres undefined): the growth inhibition in assay [1] is -7.05%; in assay [2], -10.2%; in assay [3], -10.7%; in assay [4], -3.45%; in assay [5] it was -5.7%; in assay [6] it was -6.4%.

For the molecule `CC(=O)CC(C)=Nc1ccc([N+](=O)[O-])cc1`, the growth inhibition in assay [1] was 1.75%; in assay [2] it was -3.9%; in assay [3], -6.7%; in assay [4], -34.5%; in assay [5], -16.6%; in assay [6], 2.3%.

`CS(=O)(=O)OC1CCC2CCCC1(C(=O)O)C2` (centres undefined): the growth inhibition in assay [1] was 2.4%; in assay [2], -6.6%; in assay [3] it was -0.75%; in assay [4], -30%; in assay [5], -5.2%; in assay [6], 9.25%.

Turning to `CONC(CC(=O)c1ccccc1)c1ccccc1` (centres undefined), the growth inhibition in assay [1] was 23.4%; in assay [2], 6.95%; in assay [3] it was 5.75%; in assay [4], 2.7%; in assay [5] it was 14.2%; in assay [6], 5.65%.

Take `Ic1ccccn1`: the growth inhibition is 15.3% in assay [1]; -11.3% in assay [2]; -9.05% in assay [3]; -29.8% in assay [4]; -8.15% in assay [5]; -1.2% in assay [6].

In the case of `O=C(Cl)c1cc(-c2ccccc2)nc2c(Cl)cccc12`, the growth inhibition is 46.1% in assay [1]; 39.4% in assay [2]; 43% in assay [3]; 39.1% in assay [4]; 40.5% in assay [5]; 38% in assay [6].

As for `CC1(C)COC(c2ccc(C(F)(F)F)cc2C(O)c2ccc3ccccc3c2)=N1` (centres undefined), the growth inhibition was 11.8% in assay [1]; -2.15% in assay [2]; 3.8% in assay [3]; 10.3% in assay [4]; -3.3% in assay [5]; 10.3% in assay [6].

Take `CCCCCCCCCCCCCCCCSc1cccc(C)c1`: the growth inhibition in assay [1] is 17.7%; in assay [2], 3.65%; in assay [3], 22.1%; in assay [4], -13.2%; in assay [5], 1.3%; in assay [6], 17.1%.

As for `O=C1NC(=O)C(=Cc2cc3c(cc2Br)OCO3)C(=O)N1`, the growth inhibition in assay [1] was 32%; in assay [2] it was 30.9%; in assay [3], 40.7%; in assay [4], 7%; in assay [5], 41.9%; in assay [6] it was 25.9%.

As to `NC(=O)C(=O)CC(=O)c1ccccc1NC1=CC(=O)C(=O)c2ccccc21`, the growth inhibition in assay [1] is 41%; in assay [2] it was 29.1%; in assay [3] it was 20.4%; in assay [4] it was 30.4%; in assay [5], 36.4%; in assay [6], 37.5%.

On to `COC1=NC(NC2OCC(O)C(O)C2O)=C(NC(C)=O)CN1C` (centres undefined), for which the growth inhibition in assay [1] was -46.5%; in assay [2], -41.4%; in assay [3], -20.1%; in assay [4] it was -3.65%; in assay [5] it was -31.7%; in assay [6], -22.4%.

Consider `CC(=O)OCC1OC(n2cc(I)c(=O)[nH]c2=O)C(OC(C)=O)C(OC(C)=O)C1OC(C)=O` (centres undefined), for which the growth inhibition in assay [1] is -29.9%; in assay [2], -22.1%; in assay [3], -12.2%; in assay [4], -27.4%; in assay [5] it was -29.5%; in assay [6], -13.2%.

As to `COc1cc(C=C2C(=O)NC(=O)NC2=O)ccc1OCc1ccccc1`, the growth inhibition in assay [1] was -0.15%; in assay [2], -1.5%; in assay [3] it was -1.1%; in assay [4] it was 3.3%; in assay [5] it was -22.3%; in assay [6], -42.6%.

In the case of `CC1CCC(NC2=NCCO2)C(C)C1` (centres undefined), the growth inhibition in assay [1] is -20.4%; in assay [2], 0.4%; in assay [3], -3.85%; in assay [4], -29.4%; in assay [5], -14.1%; in assay [6], -3.35%.

For `Cc1cccc(NC(=O)Nc2cccc(C)c2)c1`, the growth inhibition in assay [1] is -3.75%; in assay [2] it was -2.95%; in assay [3], -2%; in assay [4], -25.9%; in assay [5], -22.1%; in assay [6], -18.2%.

Regarding `COc1cccc2c1C(=N)c1c(O)c3c(c(O)c1C2=O)C[C@@](O)(C(C)=O)C[C@@H]3OC1CC(N)C(O)C(C)O1` (some centres undefined), the growth inhibition in assay [1] is 42.5%; in assay [2], -26.1%; in assay [3] it was -11.7%; in assay [4], 34.2%; in assay [5] it was -4.35%; in assay [6], 13.9%.

`CC1CCCCC(=O)N1` (centres undefined): the growth inhibition in assay [1] is 11.6%; in assay [2], 13.4%; in assay [3], 27.7%; in assay [4], 5.1%; in assay [5], 18.6%; in assay [6], -1.35%.

For `CC1(C)CC(N(CCO)CCO)CC(C)(C)N1O`, the growth inhibition is 4.05% in assay [1]; -2.8% in assay [2]; 11.4% in assay [3]; -1.95% in assay [4]; -7.2% in assay [5]; 5.35% in assay [6].

On to `COC1(C)COC(C)(OC)CO1` (centres undefined), for which the growth inhibition is 34.3% in assay [1]; 20.9% in assay [2]; 24.1% in assay [3]; 13.6% in assay [4]; 12.8% in assay [5]; 18.6% in assay [6].

On to `O=[N+]([O-])c1cc(F)cc(I)c1`, for which the growth inhibition is -3.15% in assay [1]; -38.6% in assay [2]; 2.15% in assay [3]; 15.8% in assay [4]; 4.25% in assay [5]; -5% in assay [6].

Regarding `CN(C)c1ccccc1CC(=O)Nc1ccccc1`, the growth inhibition in assay [1] was -12.6%; in assay [2], 4.45%; in assay [3], -5.85%; in assay [4], -21.8%; in assay [5], 1.9%; in assay [6], 3.1%.
